Compound activity as filed in PubChem BioAssay.
In the library only some 21% were active in any assay of this set; here they are far more common.
Pf growth 48h – inhibits P. falciparum growth in the first generation, 48 h; AID 504832; 5.9% of 310,000 active; Potency, µM (highest dose often 28.7 µM), for inactives: top-dose activity change, negative = inhibition, most hits filed as inhibitors; P. falciparum luciferase growth in erythrocytes, 48 h; note: potency is the fitted concentration of half-maximal effect; % is set by controls: 0 for no effect and ±100 for the full control effect
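Read-out is firefly luciferase luminescence from an integrated reporter in P. falciparum, so falling signal marks reduced parasite growth. Infected erythrocytes were at 2% hematocrit and 0.1% parasitemia (final) in Albumax-supplemented RPMI 1640.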
CHX counter – counter-screen hit for Shiga toxin inhibitors, cycloheximide; cell reporter, cycloheximide protein synthesis inhibition counterscreen; max response, %; 12% of 300,000 active; AID 2314; in the data active = max response mostly above about 13%, no sharp cut-off; inactive = mostly below about 14%; note: read at 38.3 µM for the half of the compounds with a filed dose; 0% is about no effect
NS1 inh – blocks influenza NS1 protein function. Potency, µM (series often up to 46.1 µM), inactives show top-dose activity, positive = more growth. 0.4% of 270,000 active. AID 2326; calls by dose curve; note: potency is the fitted concentration of half-maximal effect; actives are rising curves; nearly all actives have a fitted effect of over 50% in size
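Compounds were scored for reversing the slow growth caused by influenza A NS1 in S. cerevisiae, measured by optical density at 600 nm. Assay medium contained 2% galactose at pH 6.0; NS1-free yeast of the same strain were the positive control.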
Pf growth 96h – P. falciparum growth inhibition at 96 hour, primary screen for plastid delayed-death inhibitors. P. falciparum luciferase reporter growth, 96 h. Potency, µM (titrated, usually from 28.7 µM), inactives show top-dose activity change, negative = inhibition, actives largely listed as inhibitors. 6.9% of 320,000 active; note: potency is the fitted concentration of half-maximal effect; % is set by controls: 0 for no effect and ±100 for the full control effect
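Erythrocytes infected with luciferase-expressing P. falciparum were dispensed at 2% hematocrit and 0.05% parasitemia (final), then incubated with compounds 96 hours at 37 C in 5% CO2. Luminescence after detection reagent addition reported growth.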
Shiga toxin inh – blocks Shiga toxin action in Vero cells; Vero cells, Shiga toxin protein synthesis inhibition reporter; inhibition, % at 38.7 µM; 9.2% of 290,000 active; AID 2315; in the data active = inhibition mostly above about 28%, no sharp cut-off; inactive = mostly below about 43%; note: 0% is about no effect
An asterisk follows results filed as active; i = inactive; ? = inconclusive; . = no result shown; [ ] = dose if it differs, or a comment. Unless noted, calls come from the whole dose curve; as a rule, active = well fitted inhibition curve with a large enough effect; inconclusive = small, poorly fitted or top-dose-only effect, or another doubt; inactive = no such curve, though single readings can be large or run the other way.

SMILES | Pf growth 48h | CHX counter | NS1 inh | Pf growth 96h | Shiga toxin inh
O=C(N/N=C/c1ccccc1)c1[nH]ncc1Br | 147.5% | 43.5* | . | -6.8% | 109.8*
CCn1c2ccccc2c2nnc(SCC(=O)Nc3c(C)n(C)n(-c4ccccc4)c3=O)nc21 | ? | -4.2 | -5.0% | 11.7µM* | -25.7
COCCN(C(=O)COC(=O)c1c(-c2ccccc2)noc1C)c1c(N)n(Cc2ccccc2)c(=O)[nH]c1=O | ? | -1.0 | -9.6% | 11.7µM* | -7.1
Cc1cc(C)n(C(C)CNS(=O)(=O)c2ccc(C)c(C)c2)n1 (stereo unspecified) | 3.6% | -2.4 | 6.0% | 13.4% | 2.5
COc1ccc2c(c1)C1(Nc3ccccc3C(=O)N1c1ccccc1)C(=O)N2 (stereo unspecified) | ? | 1.8 | -8.6% | -14.2% | -1.5
C=CCNc1oc(-c2cccc3ccccc23)nc1C#N | 46.4% | 45.6* | -5.2% | ? | 44.8*
Cc1cccc(CNC(=O)CCn2ccc3cc(S(=O)(=O)N4CCCC4)ccc32)c1 | -15.4% | -1.4 | -1.3% | ? | -3.9
CC1CCCCN1Cc1c(O)ccc2c(=O)c(-c3ccc(Cl)cc3)coc12 (stereo unspecified) | 10.4µM* | 29.7* | 0.7% | 45.0% | 48.7
COC(=O)C(Cc1c[nH]c2ccccc12)NC(=O)C1CC1 (stereo unspecified) | 0.4% | -8.2 | 0.1% | 28.5% | 1.3
Cc1nc2cc(-c3ccsc3-n3c(C)ccc3C)[nH]n2c(=O)c1Cl | . | -3.7 | 2.6% | 14.7µM* | -0.6
COc1ccc(NC(=O)[C@H](Cc2c[nH]c3ccccc23)NC(=O)[C@@H]2Cc3ccccc3CN2)cc1 | ? | 19.3* | 7.0% | ? | 15.1
CC12CC3(C)CC(C)(C1)CC(C(N)=O)(C2)C3 | -9.7% | -2.1 | 0.5% | ? | -14.6
COc1ccc(CNC(=O)c2c([S-])n(-c3ccc(C)cc3)c3cccc[n+]23)cc1 | ? | 12.6 | . | 10.4µM* | 8.5
COc1ccc2cc(CCNC(=O)c3ccc(S(=O)(=O)N4CCOCC4)cc3)c(=O)[nH]c2c1 | 10.4µM* | 7.8 | -19.2% | ? | -4.0
CCn1nc(C(=O)NC2=NCCS2)c2ccccc2c1=O | . | -1.5 | -4.6% | ? | -11.5
Cc1ccc2sc(NNC(=O)c3cc(=O)c4ccccc4o3)nc2c1C | -33.6% | 15.6* | 16.1% | ? | 43.6*
O=C(COc1ccccc1)Nc1ccccc1F | 46.1% | 32.9* | -15.8% | -21.2% | .
CCCCOc1ccc(CN2CCSCC2)cc1 | 44.8% | 29.5* | -12.3% | -20.9% | 42.1*
O=C(CSc1nc2ccccc2nc1N1CCOCC1)N1CCN(c2ccccc2)CC1 | 9.28µM* | -1.7 | -15.8% | ? | 4.9
O=C(O)C1CCN(C(=O)CSc2nc3ccccc3c(=O)n2Cc2ccccc2)CC1 | 2.4% | -5.8 | 3.4% | -18.7% | 23.4
CCOc1ccc(NC(=O)CN(C)C(=O)c2ccccc2Cc2ccccc2)cc1OCC | 11.7µM* | . | . | ? | .
COc1ccccc1NC(=O)Nc1nc2ccc(S(N)(=O)=O)cc2s1 | 34.0% | 67.0* | -11.2% | 2.6% | 89.1*
CCc1ccc2oc(C(=O)Nc3nonc3C)c(C)c2c1 | -46.2% | 35.9* | -14.6% | 64.1% | 106.0*
CCOC(=O)NNC(=O)C1CCC(C)CC1 (stereo unspecified) | 20.6% | -2.4 | . | 23.9% | 7.9
CCCN1CCC(=O)N(C(CSc2ccc(Br)cc2)CC(C)C)CC1 (stereo unspecified) | . | 36.1* | . | . | 89.4*
SMILES | Pf growth 48h | CHX counter | NS1 inh | Pf growth 96h | Shiga toxin inh
C=CCn1cccc(C(=O)Nc2ccc(C)c(Cl)c2)c1=O | 31.7% | 13.1 | -3.7% | 49.6% | 22.8
O=C(Nc1ccc(N2CCN(C(=O)c3cccs3)CC2)cc1)c1cccc(F)c1 | ? | 0.6 | -3.6% | 7.2% | 16.6
C=CCS(=O)(=O)N1CCCC(N(C)CCc2ccc(OC)c(OC)c2)C1 (stereo unspecified) | ? | -1.2 | -1.0% | 5.22µM* | 7.0
O=C(Oc1ccc(-c2nnco2)cc1)c1ccco1 | 7.2% | . | . | 37.7% | .
COc1ccc(C)c2sc(N(CCN(C)C)C(=O)c3cccc(N4C(=O)CCC4=O)c3)nc12 | ? | . | . | 12.7% | .
Cc1ccc(C2NNC(=O)C2NC(=O)c2ccccc2)cc1 (stereo unspecified) | . | 38.7* | -0.8% | 86.6% | 33.0*
O=C(NC1CCCCC1)/C(=N\O)c1ccccn1 | -12.4% | 11.7 | 0.6% | -17.7% | 14.4
O=C(NCc1ccc2c(c1)OCO2)c1cccc(F)c1 | 23.4% | 12.0 | -14.5% | 5.3% | 23.4
CCC(CC)C(=O)c1c[nH]c(C(=O)N2CCN(c3ccc(OC)cc3)CC2)c1 | ? | 7.2 | . | -27.7% | -4.0
CCN(CC)CCOC(=O)c1ccc(NC(=O)C(C)NC(=O)C23CC4CC(CC(C4)C2)C3)cc1 (stereo unspecified) | -25.7% | -3.8 | 5.3% | 11.7µM* | -8.2
Oc1ccc(/C=N/NC(=S)NC2CC3CCC2C3)cc1 (stereo unspecified) | ? | 16.5* | 2.1% | ? | 37.2
CC1CCCCN1C(=O)CSc1nnc(-c2ccccc2O)o1 (stereo unspecified) | 44.9% | 21.2* | -2.2% | 29.9% | 55.5*
O=S(=O)(Nc1cccc2cccnc12)c1ccc(Br)s1 | . | 27.4 | . | . | 8.1
Cc1ccc(OC(=O)CCC(=O)Nc2ccc(S(=O)(=O)Nc3cc(C)on3)cc2)cc1 | -12.1% | -1.7 | 4.5% | 22.0% | 2.4
Cc1nc2ccccc2n1S(=O)(=O)c1cc(C(=O)O)ccc1Cl | 35.2% | -1.6 | 0.8% | 0.2% | -7.4
Cc1csc(NC(=O)c2ccc(Cl)cc2[N+](=O)[O-])n1 | i | 46.1* | . | -29.7% | 127.9*
O=C(COC(=O)CSc1ccc([N+](=O)[O-])cc1)NCC1CCCO1 (stereo unspecified) | 24.3% | -1.6 | -2.2% | -11.5% | 6.6
CN1CCN(c2ccc(NC(=O)c3cccc(S(=O)(=O)N4CCCC4)c3)cc2)CC1 | -17.9% | . | . | 5.0% | .
CC(=O)c1ccc(-c2nnc(CCC(=O)N3CCCC(C(=O)CC(C)C)C3)o2)s1 (stereo unspecified) | -16.2% | 34.4* | 4.6% | 18.3% | 79.5*
CCOc1cccc2c1OC1(C)CC2NC(=O)N1c1cccc(C(=O)NCc2ccccn2)c1 (stereo unspecified) | 2.1% | -3.1 | 0.1% | 16.0% | 8.4
CCNC(=S)N(CCO)Cc1cc2cc3c(cc2[nH]c1=O)OCO3 | 19.7% | -2.5 | -6.8% | 0.0% | .
Cc1cc(=O)[nH]c(SCC(=O)Nc2ccccc2[N+](=O)[O-])n1 | 44.9% | 9.7 | -0.8% | 43.8% | -15.9
O=c1oc2ccccc2cc1N1CCOCC1 | 22.6% | -3.4 | 11.3% | 27.4% | -13.8
CC(=O)N1CCC(C(=O)Nc2cc(C)cc(C)c2)CC1 | ? | 2.3 | 2.3% | 57.5% | 9.1
CCc1ccc(C(=O)/C=C/NCc2ccc(F)cc2)cc1 | ? | 19.1* | -29.1% | ? | 49.4
